Hit rate of the full screen: of about 370,000 compounds, about 760 (0.21%) were called active.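 How the source made its calls: active means inhibition above a per-campaign cutoff: mean of compounds within control limits plus 3 SD (cut at about 15% in these data); inactive means the rest.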 The list comes from a sample in which actives are over-represented; it also holds similar structures and randomly drawn compounds.
Each compound was assayed against Fibrinogen beta chain (Homo sapiens) (UniProt P02675) (assay: small molecules displacing Tn6 from DD(E) complex – biochemical, fluorescence polarization, human fibrin, Tn6 probe, primary screen (AID 720509;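 further: 0% = median of all compound wells on the plate and 100% = blocking peptide control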)). Settings: Fibrin DD(E) TRITC-Tn6 fluorescence polarization displacement; at 8.3 µM; hits give high values.
Fibrinogen beta chain (Homo sapiens), sequence (P02675 whole entry, looked up): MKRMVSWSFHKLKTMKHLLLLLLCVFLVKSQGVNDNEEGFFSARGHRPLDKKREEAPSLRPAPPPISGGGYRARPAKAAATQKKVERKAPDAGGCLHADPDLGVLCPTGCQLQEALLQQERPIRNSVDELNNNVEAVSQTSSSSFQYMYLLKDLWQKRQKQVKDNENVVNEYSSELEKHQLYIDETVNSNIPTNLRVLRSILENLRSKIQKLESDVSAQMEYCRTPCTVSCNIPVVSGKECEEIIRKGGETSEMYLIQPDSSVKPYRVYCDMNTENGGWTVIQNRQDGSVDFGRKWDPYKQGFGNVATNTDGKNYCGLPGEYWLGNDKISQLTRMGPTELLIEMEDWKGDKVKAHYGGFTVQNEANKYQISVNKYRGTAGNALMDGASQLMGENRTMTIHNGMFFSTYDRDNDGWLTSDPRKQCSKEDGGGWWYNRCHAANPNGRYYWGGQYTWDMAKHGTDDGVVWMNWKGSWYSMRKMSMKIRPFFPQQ

| Structure (SMILES) | inhibition |
| --- | --- |
| Cc1ccc(-c2nc(C)sc2CC(=O)OCC(=O)Nc2c(F)cccc2F)cc1 | 4.3% (inactive) |
| N=c1n(Cc2ccc(Cl)cc2)c2ccccc2n1CC(O)c1ccco1 (stereo unspecified) | 0.26% (inactive) |
| C/C(N)=C(/C#N)C(=O)COC(=O)CNS(=O)(=O)c1ccc(C)cc1 | 4.06% (inactive) |
| Cc1ccc(C(=O)NC2CCN(C(=O)Nc3ccccc3Cl)CC2)cc1 | 0.49% (inactive) |
| O=c1cc(Cn2nnc(-c3ccc(Cl)cc3)n2)nc2sccn12 | 16.1% (active) |
| CCc1ccccc1NC(=S)Nc1cc(OC)c(NC(=O)C(C)C)cc1OC | 52.5% (active) |
| O=C(NCCCn1ccnc1)C1CCCN(S(=O)(=O)c2cc(Cl)ccc2Cl)C1 (stereo unspecified) | 1.05% (inactive) |
| O=S(=O)(NCc1ccccc1Cl)c1cnc[nH]1 | -4.95% (inactive) |
| CC(=O)c1ccc(OCCCC(=O)Nc2ccc(C)c(S(=O)(=O)N3CCOCC3)c2)cc1 | 6.11% (inactive) |
| Cc1cc(NS(=O)(=O)c2ccc(NC(=O)CSc3nnc(-c4ccc(C(C)(C)C)cc4)n3Cc3ccco3)cc2)nc(C)n1 | 6.53% (inactive) |
| CC(=O)n1cc([C@@H]2C=C(C(=O)N3CCN(Cc4ccc5c(c4)OCO5)CC3)O[C@H](OCc3ccc(CO)cc3)C2)c2ccccc21 | 3.52% (inactive) |
| CCN(CC)CCCC(C)n1c2nc(=O)[nH]c(=O)c-2nc2cc(Cl)ccc21 (stereo unspecified) | 0.53% (inactive) |
| Cc1cc(C)c2nc(N3CCC(C(=O)NCCN4CCOCC4)CC3)sc2c1 | -1.61% (inactive) |
| CONc1nc2nonc2nc1NOC | 15.3% (active) |
| Cc1cc2ccccc2n1CCNC(=O)COc1ccc2ccccc2c1 | 52.5% (active) |
| CCC1C(=O)NCCN1C(=O)c1ccc2nc(Cc3ccc(OC)cc3)oc2c1 (stereo unspecified) | 15.8% (active) |
| CCOCCCNC(=O)c1c[nH]c2cc(C)ccc2c1=O | -0.35% (inactive) |
| CC(C)(C)c1cc(=O)n2c(nc3ccccc32)[nH]1 | -1.54% (inactive) |
| O=c1c2ccccc2nc2n1C(CSCc1cccc(C(F)(F)F)c1)CS2 (stereo unspecified) | 2.51% (inactive) |
| CC(C)CCNC(=O)CC1C(=O)N(Cc2ccccc2)C(C)c2nc3ccccc3n21 (stereo unspecified) | 5.33% (inactive) |
| COc1ccc(S(=O)(=O)NC(CC(=O)NCc2ccccc2OC)c2ccco2)cc1 (stereo unspecified) | 2.08% (inactive) |

| Structure (SMILES) | inhibition |
| --- | --- |
| C[C@@H](C(=O)N1CCNCC1)n1cc(CCC(=O)O)nn1 | -0.49% (inactive) |
| CC1CN(S(=O)(=O)c2cccc(C(F)(F)F)c2)CN1C(=O)N1CCOCC1 (stereo unspecified) | -4.35% (inactive) |
| COc1cccc(NC(=O)Cn2c3ccc(F)cc3c3nc4n(c(=O)c32)CCS4)c1 | -7.55% (inactive) |
| COc1c(C)cc(C(O)c2ncc(-c3cccc(C(F)(F)F)c3)[nH]2)cc1C (stereo unspecified) | 8.36% (inactive) |
| CC(C)CN1CC(C)C(=O)N(c2ccccc2)C1=S (stereo unspecified) | 11.7% (inactive) |
| O=C(OCCOc1ccccc1Cl)c1cc(S(=O)(=O)N2CCCCC2)ccc1N1CCOCC1 | -7.85% (inactive) |
| COC(=O)C1CN(Cc2cn(Cc3ccc(F)cc3)nn2)CCS(=O)(=O)N1Cc1ccc(Cl)cc1 (stereo unspecified) | 10.6% (inactive) |
| Cc1noc(C)c1-c1nc(CSc2ccc(Cl)cc2)no1 | -2.98% (inactive) |
| CC1(C)C(C=C(Cl)Cl)C1C(=O)NC(O)C(=O)c1ccccc1 (stereo unspecified) | 14.5% (inactive) |
| COc1ccc(Nc2nc(-c3cccnc3)nc3ccccc23)cn1 | 15.3% (active) |
| CC(=O)Nc1ccc(OCCC[n+]2cccc(C(=O)[O-])c2)cc1 | -1.3% (inactive) |
| O=C(NCc1nnc(SCC(=O)N2CCCCCC2)o1)c1ccc(F)cc1 | 4% (inactive) |
| NS(=O)(=O)c1ccc(CNC(=O)c2ccc(Cl)cc2[N+](=O)[O-])cc1 | 9.9% (inactive) |
| COC(=O)[C@]12C[C@H](CC(=O)NCc3cccc(C(F)(F)F)c3)C(=O)N(Cc3ccc4c(c3)OCO4)C1=C[C@H](COCc1ccccc1)O[C@@H]2C | -3.35% (inactive) |
| COCCn1c(SCC(=O)Nc2ccc3c(c2)CCC3)nc2ccccc2c1=O | -3.38% (inactive) |
| Oc1c(Cl)cc(Cl)c(Cl)c1Cc1c(O)c(Cl)cc(Cl)c1Cl | -7.14% (inactive) |
| O=C(c1ccc(F)cc1)c1cn(Cc2ccc(F)cc2)c2cc3c(cc2c1=O)OCCO3 | -1.55% (inactive) |
| O=C(COC(=O)c1ccc(F)cc1F)Nc1ncccn1 | 2.94% (inactive) |
| CCN(CC)P(=O)(C(NC(=O)OC)C(F)(F)C(F)(F)C(F)(F)C(F)F)N(CC)CC (stereo unspecified) | 0.37% (inactive) |
| Cc1cc(=O)[nH]c(SCC(=O)Nc2ccc(F)cc2F)n1 | -5.08% (inactive) |

— PubChem BioAssay AID720509 (The Scripps Research Institute Molecular Screening Center, 2013)
